High-throughput results deposited in PubChem BioAssay by National Center for Advancing Translational Sciences (NCATS).
Sampled rows, rich in hits. Any-hit rate of the full collection: about 6.6%.
TSG101-PTAP inh: blocks PTAP/TSG101 interaction to inhibit HIV-1 budding | Q99816 | Fluorescence polarization, FITC-PTAP peptide / Tsg101 binding | Potency, µM (highest dose often 115 µM), inactives show top-dose activity change, negative = inhibition, most hits filed as inhibitors | 340,000 tested, under 10 active | AID 493005; active = well fitted inhibition curve with a large enough effect in the main read-out, with a control signal flat, not every such curve was filed as active; inconclusive = small, poorly fitted or top-dose-only effect, or effect the other way, or a change in a side signal; inactive = no such curve, though single readings can be large or run the other way; note: % of control where 0% means no effect
Target sequence (Q99816 whole entry, looked up): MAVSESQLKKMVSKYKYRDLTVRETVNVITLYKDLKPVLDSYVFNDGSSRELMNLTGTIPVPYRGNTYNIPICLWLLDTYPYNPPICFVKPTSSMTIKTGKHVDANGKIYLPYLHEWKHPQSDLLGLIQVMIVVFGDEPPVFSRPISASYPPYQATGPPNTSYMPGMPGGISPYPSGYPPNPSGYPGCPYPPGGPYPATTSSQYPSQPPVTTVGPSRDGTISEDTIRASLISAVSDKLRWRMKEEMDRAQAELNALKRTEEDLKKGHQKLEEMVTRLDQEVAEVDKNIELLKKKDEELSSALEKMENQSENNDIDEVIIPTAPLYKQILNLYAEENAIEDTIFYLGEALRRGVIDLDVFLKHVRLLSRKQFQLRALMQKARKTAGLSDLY
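Tsg101 binding domain (10 uM final) was mixed with compound and a FITC-labeled PTAP peptide (50 nM final) in HEPES pH 7.5 buffer with NaCl, Tween 20, EDTA and TCEP; fluorescence polarization was read after 20 min at r.t.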
KB-3-1 tox: kills parental KB-3-1 adenocarcinoma cells; hit rate 1.4% among 400,000; Potency, µM (series often up to 46.1 µM), hits mostly cytotoxic; KB-3-1 viability, CellTiter-Glo ATP luminescence, 72 h; note: % is set by controls: 0 for no effect and ±100 for the full control effect; nearly all actives have a fitted effect of over 60% in size
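Cytotoxicity in the drug-sensitive parental line KB-3-1 was scored as loss of CellTiter-Glo luminescence following 72 h incubation with compound. Values come from curve fitting of normalized concentration-response data.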
RGS4 inhibitor: blocks human RGS4-accelerated GTP hydrolysis; AID 504845; Transcreener GDP fluorescence polarization, RGS4-accelerated GTP hydrolysis; Potency, µM (titrated, usually from 114 µM), for inactives: at the highest dose activity change, negative = inhibition, most hits filed as inhibitors; hit rate 0.039% among 390,000; note: % is set by controls: 0 for no effect and ±100 for the full control effect; nearly all actives have a fitted effect of over 75% in size
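MLSMR compounds (23 nl, pin-transferred) preincubated 10 min at room temperature with a 500nM (2x) first reagent, then RGS4 at 900nM (2x) plus Transcreener GDP mix added; fluorescence polarization (620/688 nm) read before and after 90 min at 30 °C.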
KB-V1 MDR tox: KB-V1 MDR subline cytotoxicity. KB-V1 MDR cells viability, CellTiter-Glo, 72 h. Potency, µM (top dose mostly 46.1 µM), hits mostly cytotoxic. hit rate 3.4% among 400,000. AID 1347076; note: % is set by controls: 0 for no effect and ±100 for the full control effect; nearly all actives have a fitted effect of over 60% in size
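Potencies derive from concentration-effect curves fitted to normalized luminescence (CellTiter-Glo) of KB-V1 cells treated for 72 h at 37 degrees C in phenol-red-free DMEM containing 10% FBS.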
SW480 rereplic: DNA re-replication induction in SW480 cells. SW480 DNA re-replication, Hoechst DNA content imaging, 48 h. Potency, µM (top dose mostly 46.1 µM), without a hit: top-dose re-replication activation, actives largely listed as activators. hit rate 1.8% among 340,000; note: % of control where 0% means no effect; nearly all actives have a fitted effect of over 55% in size
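Quantitative HTS format with DMSO vehicle controls; 48 hr drug incubation at 37 C, then 40 min Hoechst staining and scanning imager measurement at 405 nm excitation.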
MCF10A rerep: DNA re-replication induction in MCF 10a cells; hit rate 2.9% among 350,000; Potency, µM (doses to about 46.1 µM), for the others: top-dose activity, positive = re-replication, actives largely listed as activators; MCF 10A DNA re-replication, Hoechst nuclear intensity, 48 h; note: % of control where 0% means no effect; nearly all actives have a fitted effect of over 50% in size
An asterisk follows results filed as active; i = inactive; ? = inconclusive; . = no result shown; [ ] = dose if it differs, or a comment. Unless noted, calls come from the whole dose curve; as a rule, active = well fitted curve in the direction sought with a large enough effect; inconclusive = small, poorly fitted or top-dose-only effect, or another doubt; inactive = no such curve, though single readings can be large; an effect the other way counts as inactive or inconclusive. Potency is the fitted concentration of half-maximal effect.

SMILES | TSG101-PTAP inh | KB-3-1 tox | RGS4 inhibitor | KB-V1 MDR tox | SW480 rereplic | MCF10A rerep
CCOC(=O)c1c[nH]c2ccc([N+](=O)[O-])cc12 | -7% | i | 2% | i | 3% | 6%
Cc1cccc(NC(=O)c2oc3ccc(S(=O)(=O)N4CCC5(CC4)OCCO5)cc3c2C)c1C | . | . | -27% | . | . | .
Cc1ccc2nsnc2c1NC(=O)c1ccc([N+](=O)[O-])o1 | 2% | 4.1µM* | 22% | ? | 2% | 21µM*
CN1CCN(c2nc(-c3cccnc3)nc3scc(-c4ccccc4)c23)CC1 | 1% | i | 9% | i | ? | 18µM*
O=c1[nH]cnc2n[nH]nc12 | . | 1.5µM* | . | ? | . | .
CC(=O)NC(c1ccc(C(C)C)cc1)c1c(O)ccc2ccccc12 (centres undefined) | -2% | i | -2% | i | ? | 18µM*
N#Cc1c(-n2cccc2/C=N/O)sc2c1CCCC2 | -1% | i | 2% | 23µM* | 2% | 1%
Cc1cccc(-c2nnc(SCc3cc(=O)c4cccc(Cl)c4[nH]3)n2C)c1 | . | i | -6% | i | . | .
Cc1cc(C)nc(N/C=C(\C#N)C(=O)c2cccc(CSc3ccccc3)c2)n1 | . | i | . | i | . | .
O=C(NCCC1=CCCCC1)C1CCN(S(=O)(=O)c2ccc(Br)s2)CC1 | -2% | i | 4% | 16µM* | 1% | ?
O=C1CCCC2=C1C(c1ccc(O)cc1)c1c(ccc3ccccc13)N2 (centres undefined) | 1% | i | -22% | i | ? | 16µM*
COc1cccc2cc(C(=O)N3CCc4ccccc4C3)c(=O)oc12 | 0% | i | -21% | i | -5% | -1%
COc1ccc(S(=O)(=O)N(CC(=O)Nc2ccc3c(c2)OCO3)c2ccc(C)cc2)cc1 | . | i | 11% | i | . | .
CCOc1ccc2ccccc2c1C(=O)N1CCN(c2ccccc2)CC1 | -5% | 23µM* | -12% | 4.1µM* | ? | 13µM*
Cc1ccc(S(=O)(=O)/C=C/C#N)cc1 | . | . | 6µM* | . | . | .
CCCn1nc([N+](=O)[O-])c(C(C#N)c2nc3ccccc3s2)c(Cl)c1=O (centres undefined) | ? | ? | ? | 5.8µM* | 1.3µM* | ?
Cc1ccc(-n2nnnc2-c2cnc(-c3cccnc3)nc2C(F)(F)F)cc1 | -2% | ? | 6% | 21µM* | 0% | 6%
CCN(C(=O)c1cn(-c2cccc(OC)c2)c(=O)c2ccccc12)c1ccccc1C | . | . | -2% | . | . | .
CCNc1nc(N)c(C(=C(C#N)C#N)c2ccccc2)s1 | -6% | i | -26% | i | ? | 20µM*
O=C(Nc1ccc(Cl)cc1)c1nc[nH]c1C(=O)NCc1ccccc1 | -3% | ? | 9% | 16µM* | -13%[9.22 µM] | ?
CCc1ccc(OCC2c3cc(OC)c(OC)cc3CCN2C(=O)COc2ccccc2)cc1 (centres undefined) | . | i | 8% | i | . | .
CCOc1ccc(OCC)c(NC(=O)CCn2c(=O)oc3ccccc32)c1 | -2% | i | -9% | 8.2µM* | -1% | -3%
CCOC(=O)c1c(NC(=O)c2cccs2)sc(CC)c1-c1cccs1 | . | i | 11% | 18µM* | 12% | ?
CCOC(=O)Nc1ccc2c(c1)N(C(=O)CCN1CCOCC1)c1ccccc1S2=O (centres undefined) | -4% | ? | -31% | ? | 5.8µM* | 10µM*
COc1ccc(OC)c(NC(=O)CN2CCCN(Cc3ccccc3Cl)S2(=O)=O)c1 | . | i | -10% | i | . | .
CCCCOc1ccccc1CC1C(=O)Nc2ccc(Br)cc21 (centres undefined) | . | . | 11% | . | . | .
CCN(C(=O)Cn1c(SCc2ccccc2F)nc2cccnc21)c1ccccc1 | . | . | -17% | . | . | .
CN1CCN(c2nc(-c3ccncc3)nc3ccccc23)CC1 | -4% | i | 18% | ? | ? | ?
COc1cc2c(cc1OC)CN(C(=O)/C=C/c1cccs1)CC2 | -2% | 3.7µM* | -3% | ? | 13µM* | 4.1µM*
